# Laboratory results: PubChem BioAssay (NCATS)
# Active and inactive are the calls of the source. Calls follow the shape of the dose curve; as a rule, active = well fitted curve in the direction sought with a large enough effect; inconclusive = small, poorly fitted or top-dose-only effect, or another doubt; inactive = no such curve, though single readings can be large; an effect the other way counts as inactive or inconclusive.
# Molecular target: Alpha-galactosidase (Coffea arabica) (UniProt Q42656)
# Experiment: Counterscreen for Glucocerebrosidase Inhibitors: qHTS Assay for Coffee Bean alpha-Galactosidase at pH 4.5 (AID 957)
# Settings: purified coffee bean alpha-galactosidase, fluorogenic substrate; series mostly up to 76.9 µM
# Procedure, shortened: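 Green coffee bean enzyme (2 nM final) was incubated with compounds (0.7 nM to 77 uM) and 4-methylumbelliferyl alpha-D-galactopyranoside (80 uM final) in 50 mM citric acid, 0.005% Tween-20, pH 4.5, 20 min at room temperature; AC50 from Hill fits.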
# Sequence of Alpha-galactosidase (Coffea arabica) (Q42656 whole entry, looked up): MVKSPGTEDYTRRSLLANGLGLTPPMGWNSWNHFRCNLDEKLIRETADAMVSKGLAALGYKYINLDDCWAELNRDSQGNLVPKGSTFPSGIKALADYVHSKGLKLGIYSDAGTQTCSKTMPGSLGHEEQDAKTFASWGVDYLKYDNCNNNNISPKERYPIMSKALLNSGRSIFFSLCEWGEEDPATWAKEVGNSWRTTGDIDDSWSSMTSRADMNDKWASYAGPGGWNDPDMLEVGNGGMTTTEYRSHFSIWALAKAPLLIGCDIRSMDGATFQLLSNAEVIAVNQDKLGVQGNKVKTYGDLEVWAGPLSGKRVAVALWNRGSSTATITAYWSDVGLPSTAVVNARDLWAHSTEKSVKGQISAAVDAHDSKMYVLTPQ
row,SMILES,outcome
1,Fc1ccc(C(c2ccc(F)cc2)N2CCN(C/C=C\c3ccccc3)CC2)cc1,inactive
2,NCCCCNS(=O)(=O)c1cccc2c(Cl)cccc12,inactive
3,CO[C@]1(C2=NCCN2)COc2ccccc2O1,inactive
4,CN1[C@@H]2CC[C@H]1CC(OC(=O)[C@@H](CO)c1ccccc1)C2 (stereo not given in full),inactive
5,CCN1CCC[C@@H]1CNC(=O)c1cc(S(N)(=O)=O)ccc1OC,inactive
6,CSc1nc(N)c2ncn([C@@H]3O[C@@H](COP(=O)(O)OP(=O)(O)O)[C@@H](O)[C@H]3O)c2n1,inactive
7,CC(=O)O[C@@H](C)C[N+](C)(C)C,inactive
8,C[C@@]12C(=O)OC(=O)[C@@]1(C)[C@H]1CC[C@@H]2O1,inactive
9,CC[C@H](NC(C)C)[C@H](O)c1ccc(O)c(O)c1,inactive
10,CN[C@]1(C)[C@@H]2CC[C@@H](C2)C1(C)C,inactive
11,OC[C@@H]1O[C@@H](n2cnc3c(Nc4ccccc4)ncnc32)[C@@H](O)[C@H]1O,inactive
12,NC(=S)c1ccc[n+]([C@@H]2O[C@@H](COP(=O)([O-])OP(=O)(O)OC[C@@H]3O[C@@H](n4cnc5c(N)ncnc54)[C@@H](OP(=O)(O)O)[C@H]3O)[C@@H](O)[C@H]2O)c1,inactive
13,N[C@@H](CO)C(=O)NNCc1ccc(O)c(O)c1O,inactive
14,C[C@@](N)(Cc1ccc(O)cc1)C(=O)O,inactive
15,C[C@@H]1C[C@@H]2[C@H]3CCC4=CC(=O)C=C[C@]4(C)[C@]3(Cl)[C@@H](O)C[C@@]2(C)[C@@]1(O)C(=O)CO,inactive
16,CCN1CCC[C@@H]1CNC(=O)c1c(O)c(Cl)cc(Cl)c1OC,inactive
17,Nc1nc(Cl)nc2c1ncn2[C@@H]1O[C@@H](COP(=O)(O)OP(=O)(O)OP(=O)(O)O)[C@@H](O)[C@H]1O,inactive
18,O=C(O)CC[C@@H](NC(=O)c1ccccc1C(=O)O)C(=O)O,inactive
19,C[C@@]12CCC(=O)C=C1CC[C@@H]1[C@@H]2[C@H](O)C[C@]2(C)[C@@H]1CC[C@]2(O)C(=O)COC(=O)CCC(=O)O,inactive
20,CC(C)(C(=O)O)c1ccc([C@@H](O)CCCN2CCC(C(O)(c3ccccc3)c3ccccc3)CC2)cc1,inactive
21,CNC(=O)[C@@H]1O[C@@H](n2cnc3c(NCc4ccc(N)cc4)ncnc32)[C@@H](O)[C@H]1O,inactive

# Molecular target: Alpha-galactosidase (Coffea arabica) (UniProt Q42656)
# Experiment: Counterscreen for Glucocerebrosidase Inhibitors: qHTS Assay for Coffee Bean alpha-Galactosidase at pH 5.9 (AID 998)
# Settings: coffee bean alpha-galactosidase enzyme assay; series mostly up to 76.9 µM
# Procedure, shortened: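 Green coffee bean enzyme (2 nM) with 4-methylumbelliferyl alpha-D-galactopyranoside (80 uM) in 50 mM citric acid, 0.005% Tween-20, pH 5.9, 20 min at room temperature; compounds 0.7 nM–77 uM. Stopped at pH 10, fluorescence Ex365/Em440; Hill-fit AC50.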
row,SMILES,outcome
1,Cc1ccccc1N1CCN(S(=O)(=O)C[C@@]23CC[C@H](C[C@H]2NC(=O)[C@@H](N)CCS(C)(=O)=O)C3(C)C)CC1,inactive
2,Oc1cc2c(c(Cl)c1O)CCNC[C@H]2c1ccccc1,inactive
3,CCCN1C[C@@H](CSC)C[C@H]2c3cccc4[nH]cc(c34)C[C@@H]21,inactive
4,CC(C)[C@H]1C(=O)C(C(N)=O)=C(O)[C@]2(O)C(=O)C3=C(O)c4c(O)ccc(N(C)C)c4C[C@H]3C[C@@H]12,inactive
5,O=C(O)[C@H]1C[C@H](C(=O)O)N1,inactive
6,O=C(c1ccccc1)c1ccc2n1CC[C@H]2C(=O)O,inactive
7,CN1CCc2cccc3c2[C@@H]1Cc1ccc(O)c(O)c1-3,inactive
8,CCCCC/C=C\C[C@H](O)/C=C\c1cccc(C[C@H](O)CCCCO)n1,inactive
9,O=C(O)/C=C\c1cnc[nH]1,inactive
10,O=C1CC[C@H](N2C(=O)c3ccccc3C2=O)C(=O)N1,inactive
11,C[C@@H](CN(C)C)CN1c2ccccc2CCc2ccccc21,inactive
12,CN1CCc2c(cc(O)c(O)c2Cl)[C@H](c2cccc(Cl)c2)C1,inactive
13,O=C(O)/C=C\[C@H](O)c1ccc(Cl)cc1,inactive
14,Nc1ncnc2c1ncn2[C@@H]1CCCO1,inactive
15,CC(C)CN(C)c1nc(N)c(C(=O)N=C(N)N)nc1Cl,inactive
16,CC[C@H](C)C(=O)O[C@H]1CCC=C2C=C[C@H](C)[C@H](CC[C@@H]3C[C@H](O)CC(=O)O3)[C@H]21,inactive
17,COc1ccc(CCNC[C@H](O)c2ccc(O)cc2)cc1OC,inactive
18,Cc1cc(C)c(/C=C2/C(=O)Nc3ccccc32)[nH]1,inactive
19,Fc1ccc(C(c2ccc(F)cc2)N2CCN(C/C=C\c3ccccc3)CC2)cc1,inactive
20,NCCCCNS(=O)(=O)c1cccc2c(Cl)cccc12,inactive

row,SMILES,outcome
1,CO[C@]1(C2=NCCN2)COc2ccccc2O1,inactive
2,CN1[C@@H]2CC[C@H]1CC(OC(=O)[C@@H](CO)c1ccccc1)C2 (stereo not given in full),inactive
3,CCN1CCC[C@@H]1CNC(=O)c1cc(S(N)(=O)=O)ccc1OC,inactive
4,CSc1nc(N)c2ncn([C@@H]3O[C@@H](COP(=O)(O)OP(=O)(O)O)[C@@H](O)[C@H]3O)c2n1,inactive
5,CC(=O)O[C@@H](C)C[N+](C)(C)C,inactive
6,C[C@@]12C(=O)OC(=O)[C@@]1(C)[C@H]1CC[C@@H]2O1,inactive
7,CC[C@H](NC(C)C)[C@H](O)c1ccc(O)c(O)c1,inactive
8,CN[C@]1(C)[C@@H]2CC[C@@H](C2)C1(C)C,inactive
9,OC[C@@H]1O[C@@H](n2cnc3c(Nc4ccccc4)ncnc32)[C@@H](O)[C@H]1O,inactive
10,NC(=S)c1ccc[n+]([C@@H]2O[C@@H](COP(=O)([O-])OP(=O)(O)OC[C@@H]3O[C@@H](n4cnc5c(N)ncnc54)[C@@H](OP(=O)(O)O)[C@H]3O)[C@@H](O)[C@H]2O)c1,inactive
11,N[C@@H](CO)C(=O)NNCc1ccc(O)c(O)c1O,inactive
12,C[C@@](N)(Cc1ccc(O)cc1)C(=O)O,inactive
13,C[C@@H]1C[C@@H]2[C@H]3CCC4=CC(=O)C=C[C@]4(C)[C@]3(Cl)[C@@H](O)C[C@@]2(C)[C@@]1(O)C(=O)CO,inactive
14,CCN1CCC[C@@H]1CNC(=O)c1c(O)c(Cl)cc(Cl)c1OC,inactive
15,Nc1nc(Cl)nc2c1ncn2[C@@H]1O[C@@H](COP(=O)(O)OP(=O)(O)OP(=O)(O)O)[C@@H](O)[C@H]1O,inactive
16,O=C(O)CC[C@@H](NC(=O)c1ccccc1C(=O)O)C(=O)O,inactive
17,C[C@@]12CCC(=O)C=C1CC[C@@H]1[C@@H]2[C@H](O)C[C@]2(C)[C@@H]1CC[C@]2(O)C(=O)COC(=O)CCC(=O)O,inactive
18,CC(C)(C(=O)O)c1ccc([C@@H](O)CCCN2CCC(C(O)(c3ccccc3)c3ccccc3)CC2)cc1,inactive
19,CNC(=O)[C@@H]1O[C@@H](n2cnc3c(NCc4ccc(N)cc4)ncnc32)[C@@H](O)[C@H]1O,inactive
